Assay results as given in PubChem BioAssay (NCATS).
Results filed as inconclusive are left out. The source made the active and inactive calls. Calls come from the whole dose curve; as a rule, active = well fitted inhibition curve with a large enough effect; inconclusive = small, poorly fitted or top-dose-only effect; inactive = flat fitted curve, though single readings scatter.

Key:
[1] = Drug repurposing screens with cells derived from glioblastoma tumor samples (AID 1345199); conditions: GBM patient neurospheres viability, ATP luminescence, 48 h; note: nearly all actives have a fitted effect of over 40% in size
Method in brief: (§1)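 Primary testing used CD133+ neurospheres from four GBM patients, seven concentrations, 48 h exposure and ATP-based viability; confirmation added three slower-growing patient lines.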

astro = control astrocytes; test: as above; conditions: viability, ATP luminescence, 48 h; series mostly up to 45.9 µM
Method in brief: as §1

[2] = at 45.9 µM (top of the series), tumour line B
[3] = at 45.9 µM (top of the series), tumour line D
[4] = at 46.1 µM (top of the series), tumour line C
[5] = at 46 µM (top of the series), tumour line A
[6] = at 20 µM (top of the series), tumour line C
[7] = at 21.2 µM (top of the series), tumour line B
[8] = at 21.2 µM (top of the series), tumour line D
[9] = at 21.3 µM (top of the series), tumour line A
% is set by controls: 0 for no effect and ±100 for the full control effect; potency is the fitted concentration of half-maximal effect.

CO/N=C(\C(=O)N[C@@H]1C(=O)N2C(C(=O)O)=C(CSc3nnnn3C)CS[C@H]12)c1csc(N)n1
inactive: activity, negative = cell killing [1, 2] -10.5% | activity, negative = cell killing [1, 3] -9.07% | activity, negative = cell killing [1, 4] -27.1% | Potency (astro)
active: Potency ([1]; tumour line A) 11.2 µM

CCC(C(=O)NC(N)=O)c1ccccc1 (stereo not given)
inactive: activity, negative = cell killing [1, 2] -5.95% | activity, negative = cell killing [1, 3] -2.75% | activity, negative = cell killing [1, 5] -8.52% | activity, negative = cell killing [1, 4] -14.2% | Potency (astro)

C[S+](C)CCC(N)C(=O)O (stereo not given)
inactive: activity, negative = cell killing [1, 2] -1.5% | activity, negative = cell killing [1, 3] -4.21% | activity, negative = cell killing [1, 5] -14.6% | activity, negative = cell killing [1, 4] -27.3% | Potency (astro)

CC/C(=C(/CC)c1ccc(OP(=O)(O)O)cc1)c1ccc(OP(=O)(O)O)cc1
inactive: activity, negative = cell killing [1, 2] -16% | activity, negative = cell killing [1, 3] -11.4% | activity, negative = cell killing [1, 5] -22.6% | activity, negative = cell killing [1, 4] -17.3% | Potency (astro)

CCOC(=O)c1cc(-c2ccccc2)nc2ccc(C)cc12
active: Potency ([1]; tumour line A) 12.6 µM
inactive: activity, negative = cell killing [1, 2] -20.9% | activity, negative = cell killing [1, 3] 9.36% | activity, negative = cell killing [1, 4] -13.3% | Potency (astro)

COC(=O)C(CN)c1c[nH]c2ccc(OC)cc12 (stereo not given)
inactive: activity, negative = cell killing [1, 2] -10.3% | activity, negative = cell killing [1, 3] -14.4% | activity, negative = cell killing [1, 5] -30.9% | activity, negative = cell killing [1, 4] -0.904% | Potency (astro)

Nc1nc2c(c(=O)[nH]1)N(C=O)C(CNc1ccc(C(=O)N[C@@H](CCC(=O)O)C(=O)O)cc1)CN2 (stereo not given in full)
inactive: activity, negative = cell killing [1, 6] -2.81% | activity, negative = cell killing [1, 7] -5.52% | activity, negative = cell killing [1, 8] -5.96% | activity, negative = cell killing [1, 9] -10.3% | Potency (astro)

CC(C)NCC(O)COc1ccccc1-n1cccc1 (stereo not given)
inactive: activity, negative = cell killing [1, 2] -14.4% | activity, negative = cell killing [1, 3] -7.4% | activity, negative = cell killing [1, 5] 15.7% | Potency (astro)
active: Potency ([1]; tumour line C) 25.9 µM

CO[C@H]1C=CO[C@@]2(C)Oc3c(C)c(O)c4c(O)c(cc(O)c4c3C2=O)NC(=O)/C(C)=C\C=C/[C@H](C)[C@H](O)[C@@H](C)[C@@H](O)[C@@H](C)[C@H](OC(C)=O)[C@@H]1C
inactive: activity, negative = cell killing [1, 2] -13.5% | activity, negative = cell killing [1, 3] -5.36% | activity, negative = cell killing [1, 5] -17.1% | activity, negative = cell killing [1, 4] -2.25% | Potency (astro)

COc1ccc(C(=O)CCC(=O)O)c2ccccc12
inactive: activity, negative = cell killing [1, 2] 0.841% | activity, negative = cell killing [1, 3] 1.24% | activity, negative = cell killing [1, 5] -50.8% | activity, negative = cell killing [1, 4] -26.3% | Potency (astro)

CC(C)[C@@H](N)C(=O)O
inactive: activity, negative = cell killing [1, 2] -4.72% | activity, negative = cell killing [1, 3] -10.1% | activity, negative = cell killing [1, 5] -15.5% | activity, negative = cell killing [1, 4] -0.187% | Potency (astro)

CS(=O)(=O)OCC(O)C(O)COS(C)(=O)=O (stereo not given)
inactive: activity, negative = cell killing [1, 2] -10.6% | activity, negative = cell killing [1, 3] -10.3% | activity, negative = cell killing [1, 5] -29.4% | activity, negative = cell killing [1, 4] -1.32% | Potency (astro)

O=C(O)[C@H]1CN(C/C=C/P(=O)(O)O)CCN1
inactive: activity, negative = cell killing [1, 2] -1.77% | activity, negative = cell killing [1, 3] 1.08% | activity, negative = cell killing [1, 5] -25.5% | activity, negative = cell killing [1, 4] -5.57% | Potency (astro)

O=P(O)(O)OC[C@H](O)CO
inactive: activity, negative = cell killing [1, 2] -8.89% | activity, negative = cell killing [1, 3] -11.2% | activity, negative = cell killing [1, 5] -27.1% | activity, negative = cell killing [1, 4] 21.9% | Potency (astro)

C[C@@H]1C/C=C/C=C/C=C/C=C/[C@H](O[C@@H]2O[C@H](C)[C@@H](O)[C@H](N)[C@@H]2O)C[C@@H]2O[C@](O)(C[C@@H](O)C[C@H]3O[C@@H]3/C=C/C(=O)O1)C[C@H](O)[C@H]2C(=O)O
inactive: activity, negative = cell killing [1, 2] -13.9% | activity, negative = cell killing [1, 3] -5.09% | activity, negative = cell killing [1, 5] -20.3% | activity, negative = cell killing [1, 4] -13.5% | Potency (astro)

Cn1c(O)c(N=NC(N)=S)c2ccccc21
active: Potency ([1]; tumour line A) 31.6 µM
inactive: activity, negative = cell killing [1, 2] -22.4% | activity, negative = cell killing [1, 3] -18.5% | activity, negative = cell killing [1, 4] -19.8% | Potency (astro)

O=C(NNCNNC(=O)c1ccncc1)c1ccncc1
inactive: activity, negative = cell killing [1, 2] -12% | activity, negative = cell killing [1, 3] -9.77% | activity, negative = cell killing [1, 5] -25.1% | activity, negative = cell killing [1, 4] -23% | Potency (astro)

CCCCCCCCCCCCCC(=O)OCC(COP(=O)([O-])OCC[N+](C)(C)C)OC(=O)CCCCCCCCCCCCC (stereo not given)
inactive: activity, negative = cell killing [1, 2] -7.07% | activity, negative = cell killing [1, 3] 3.06% | activity, negative = cell killing [1, 5] -21.5% | activity, negative = cell killing [1, 4] -13.4% | Potency (astro)

CC[C@@H](C)[C@H](N)C(=O)O
inactive: activity, negative = cell killing [1, 2] -5.93% | activity, negative = cell killing [1, 3] -17.3% | activity, negative = cell killing [1, 5] -37.7% | activity, negative = cell killing [1, 4] -13.6% | Potency (astro)

CC(=O)N=c1sc(S(N)(=O)=O)nn1C
inactive: activity, negative = cell killing [1, 6] -7.38% | activity, negative = cell killing [1, 7] -5.71% | activity, negative = cell killing [1, 8] -24.8% | activity, negative = cell killing [1, 9] -18.1% | Potency (astro)
